The record followed here is PubChem BioAssay (NCI).

What all share (test): NCI-60 one-dose screen, 48 h (100 = growth as untreated, 0 = no growth, -100 = all killed)
Common to all, as to conditions: 10 µM unless noted

Test [1] concerns T-47D breast.
Test [2] deals with BT-549 breast.
In test [3] the test system is MDA-MB-435 melanoma.
In test [4] the test system is SW-620 colon.
Test [5] deals with MCF7 breast.
For test [6], the system named is HCT-116 colon.
The subject of test [7] is HCC-2998 colon.
In test [8] the test system is KM12 colon.

About 83,000 compounds went through this panel and 20% of them were active in at least one assay; those are over-represented in the sample as a whole.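 Cells were grown in 96-well plates and exposed to the test compound at a single concentration for 48 hours; results are reported as percent growth, with values below 10 considered active.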 Active and inactive are the calls of the source.

Consider `O=C(/C(=C\c1ccc([N+](=O)[O-])cc1)S(=O)Cc1ccc(F)cc1)c1ccc(F)cc1` (stereo not drawn), for which the growth in test [1] was 10.3% (inactive); in test [2], 74.6% (inactive); in test [3], 53.7% (inactive); in test [4], -33.5% (active); in test [5], 16.4% (inactive); in test [6], -20.5% (active). Moreover, the growth in test [7] is 45.9% (inactive); in test [8], 43.4% (inactive).
As for `O=C(CSc1nc2ccccc2[nH]1)NCc1ccccc1`, the growth was 92% (inactive) in test [1]; 105% (inactive) in test [2]; 95.8% (inactive) in test [3]; 99.2% (inactive) in test [4]; 95.5% (inactive) in test [5]; 107% (inactive) in test [6]. The values for the growth in test [7] and in test [8] were 102% (inactive) and 105% (inactive), respectively.
With `Cc1cccc(C)c1N=c1oc2ccc(Cl)cc2nc1-c1ccccc1O`, the growth was 37.8% (inactive) in test [1]; 107% (inactive) in test [2]; 99.3% (inactive) in test [3]; 91% (inactive) in test [4]; 67.9% (inactive) in test [5]; 76.6% (inactive) in test [6]. Besides, the growth was 93.8% (inactive) in test [7] and 98.9% (inactive) in test [8].
In the case of `C/C(=N\NC(=O)CSc1nc2ccccc2c(=O)n1CCc1ccc(S(N)(=O)=O)cc1)c1ccccn1`, the growth in test [1] is 28.4% (inactive); in test [2], 59.4% (inactive); in test [3], 33.4% (inactive); in test [4], 32.1% (inactive); in test [5] it was 34.5% (inactive); in test [6] it was 24.5% (inactive). Further, the growth in test [7] was 39.3% (inactive); in test [8], 21.3% (inactive).
In the case of `Cc1c(C(=O)NCCC(=O)NO)sc2ncnc(Nc3ccc(NC(=O)Nc4cccc(C(F)(F)F)c4)cc3)c12`, the growth is 101% (inactive) in test [1]; 137% (inactive) in test [2]; 103% (inactive) in test [3]; 104% (inactive) in test [4]; 89.2% (inactive) in test [5]; 108% (inactive) in test [6]. In addition, the growth was 112% (inactive) in test [7] and 100% (inactive) in test [8].
With `COc1cc(NCCCCCNC(C)(C)C)c2ncccc2c1`, the growth in test [1] was 19.9% (inactive); in test [2] it was 109% (inactive); in test [3], 94.6% (inactive); in test [4] it was 96.7% (inactive); in test [5], -54.4% (active); in test [6], 101% (inactive). Also, the growth in test [7] was 97.5% (inactive); in test [8], 95.4% (inactive).
Turning to `CC1(C)NCCC[C@]2(C)[C@H]3CC(=O)[C@H]4[C@@H]5C[C@](C)(CO)CC[C@]5(C)CC[C@@]4(C)[C@]3(C)CC[C@@H]12`, the growth in test [1] was 87.5% (inactive); in test [2], 103% (inactive); in test [3], 92.2% (inactive); in test [4] it was 98.6% (inactive); in test [5], 87.3% (inactive); in test [6], 84.1% (inactive). The results for the growth in test [7] and in test [8] were 100% (inactive) and 95.4% (inactive), respectively.
Turning to `CC(=O)Oc1ccc(/C=N/NC(N)=S)nc1`, the growth in test [1] was 52% (inactive); in test [2], 32.7% (inactive); in test [3] it was 87% (inactive); in test [4], 60.9% (inactive); in test [5], 18.4% (inactive); in test [6], 70.1% (inactive). The growth in test [7] is 55% (inactive); in test [8], 76.5% (inactive).
As to `Nc1nc(Nc2ccccc2SSc2ccccc2Nc2nc(N)nc(-c3ccc(C(F)(F)F)cc3)n2)nc(-c2ccc(C(F)(F)F)cc2)n1`, the growth in test [1] was 41.7% (inactive); in test [2] it was 75.6% (inactive); in test [3], 74.9% (inactive); in test [4], 80.4% (inactive); in test [5], 52.2% (inactive); in test [6] it was 51% (inactive). In addition, the growth in test [7] is 93.1% (inactive); in test [8], 44.8% (inactive).
In the case of `O=C(Cn1c(C(=O)c2ccccc2)nc2ccccc21)c1ccc(F)cc1`, the growth in test [1] was 58.7% (inactive); in test [2], 60.2% (inactive); in test [3], -32% (active); in test [4] it was 22.9% (inactive); in test [5] it was 36.4% (inactive); in test [6], 39.2% (inactive). The growth in test [7] was 50.1% (inactive); in test [8] it was 43.9% (inactive).
For `NC1=NN=C(N)C1=Cc1cc2ccccc2n2nnnc12`, the growth is 88.4% (inactive) in test [1]; 94.7% (inactive) in test [2]; 108% (inactive) in test [3]; 98.2% (inactive) in test [4]; 89.9% (inactive) in test [5]; 104% (inactive) in test [6]. For the same molecule, the growth in test [7] was 108% (inactive); in test [8], 105% (inactive).
Take `CSc1nc2sc3cccc(Cl)c3n2c(=N)c1C#N`: the growth is 83.9% (inactive) in test [1]; 96.7% (inactive) in test [2]; 104% (inactive) in test [3]; 102% (inactive) in test [4]; 88.4% (inactive) in test [5]; 101% (inactive) in test [6]. Moreover, the figures for the growth in test [7] and in test [8] were 106% (inactive) and 101% (inactive), respectively.
Consider `C=C1C(=O)O[C@H]2[C@H]1CC/C(CNC(=O)c1cccc3ccccc13)=C\CC[C@@]1(C)O[C@@H]21`, for which the growth in test [1] was 46% (inactive); in test [2], 46.9% (inactive); in test [3], 40.2% (inactive); in test [4], 16.5% (inactive); in test [5], 24.4% (inactive); in test [6], -21.6% (active). In addition, the growth in test [7] was 88% (inactive); in test [8], 83.2% (inactive).
With `CCCOC(=O)N[C@H]1CCc2cc(OC)c(OC)c(OC)c2-c2ccc(SC)c(=O)cc21`, the growth in test [1] was 39.3% (inactive); in test [2] it was 10.2% (inactive); in test [3], -40.4% (active); in test [4], 18.4% (inactive); in test [5] it was 15.6% (inactive); in test [6], 7.65% (active). Moreover, the growth is 23% (inactive) in test [7] and -11.3% (active) in test [8].
With `Brc1ccc(Nc2csc(-c3ccccn3)n2)cc1`, the growth in test [1] is 82.6% (inactive); in test [2] it was 101% (inactive); in test [3] it was 100% (inactive); in test [4], 71% (inactive); in test [5] it was 87.2% (inactive); in test [6], 88.8% (inactive). In addition, the growth in test [7] is 92.2% (inactive); in test [8] it was 72.7% (inactive).
In the case of `COc1ccc(C(=O)c2cc(C)c(OC)c(C)c2)c(OC)c1OC(=O)C(Cl)Cl`, the growth is 59.5% (inactive) in test [1]; 11.4% (inactive) in test [2]; -28.4% (active) in test [3]; 20% (inactive) in test [4]; 12.4% (inactive) in test [5]; 1.56% (active) in test [6]. The growth in test [7] is 9.93% (active); in test [8] it was 8.08% (active).
